The results in this text go back to PubChem BioAssay (EPA / NIEHS).

Active and inactive are the calls of the source. The calls were made as follows: active = hit-call score of the fitted dose curve at least 0.9, where 1 is the maximum; inactive = score below 0.9.

The target in experiment [1] is Transcription factor E2F1 (Homo sapiens) (UniProt Q01094). In words: ATG_E2F_CIS: Attagene CIS-FACTORIAL HepG2 Assay for human E2F Transcription Factor 1 (AID 2282935). As to conditions: HepG2 Attagene cis-reporter, E2F reporter RNA transcripts; actives raise or lower the signal. In short, it runs like this:
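First, HepG2 cells were transfected with reporter transcription units. Next, they were dosed for 24 h. Then RNA was isolated, converted to cDNA, PCR-amplified, FAM-labeled, HpaI-digested and analyzed by capillary electrophoresis.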

Experiment [2] can be described thus: ATG_E_Box_CIS: Attagene CIS-FACTORIAL HepG2 Assay for human Enhancer Box (E-box) (AID 2282936). As to conditions: HepG2 E-box cis-reporter transcription, actives raise or lower the signal. In short, it runs like this:
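Endogenous transcription factor activity was sensed in human HepG2 liver cells through transfected cis-promoter reporter units. After 24 h of dosing, total RNA was reverse-transcribed and reporter cDNA resolved by capillary electrophoresis.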

Experiment [3] is described as follows: ATG_M_61_CIS: Attagene CIS-FACTORIAL HepG2 Assay for M61 Transcription Factor (Internal Marker) (AID 2282937). As to conditions: HepG2 Attagene CIS-FACTORIAL M61 internal marker reporter; actives raise or lower the signal. In short, it runs like this:
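Readout: fluorescent reporter mRNA fragments resolved by capillary electrophoresis after RT-PCR. Transiently transfected human HepG2 cells carried MRTU constructs reporting endogenous TF activity; 24 h chemical exposure; gain or loss of signal fitted relative to DMSO.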

A short description of experiment [4]: ATG_EGR_CIS: Attagene CIS-FACTORIAL HepG2 Assay for human Early Growth Response 1 (EGR1) (AID 2282938). As to conditions: HepG2 Attagene CIS-FACTORIAL EGR reporter mRNA; actives raise or lower the signal. In short, it runs like this:
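Read-out: fluorescent reporter-mRNA fragments resolved by capillary electrophoresis after RT-PCR, 24 h post-dose in transiently transfected HepG2. Endogenous transcription-factor activity reported via cis-element-regulated reporter units; gain or loss fitted relative to DMSO.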

The nature of experiment [5]: ATG_M_19_CIS: Attagene CIS-FACTORIAL HepG2 Assay for M19 Transcription Factor (Internal Marker) (AID 2282939). As to conditions: HepG2 Attagene CIS-FACTORIAL M19 internal marker reporter; actives raise or lower the signal. In short, it runs like this: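 HepG2 cells transiently transfected with cis-regulated multiple reporter transcription units were dosed for 24 h; reporter mRNA was quantified by RT-PCR, 6-FAM primer-extension labelling, HpaI digestion and capillary electrophoresis, with bidirectional fitting against DMSO baseline.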

Experiment [6] in a line: ATG_ERE_CIS: Attagene CIS-FACTORIAL HepG2 Assay for Estrogen Response Element (ERE) (AID 2282940). As to conditions: HepG2 ERE cis-reporter, Attagene RNA transcript; actives raise or lower the signal. In short, it runs like this: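 HepG2 cells transiently transfected with cis-promoter-driven multiplexed reporter transcription units report endogenous TF activity. After 24 h compound exposure, reporter mRNA is quantified by RT-PCR with capillary electrophoresis fluorescence; bidirectional fitting versus DMSO baseline.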

A short description of experiment [7]: ATG_Ets_CIS: Attagene CIS-FACTORIAL HepG2 Assay for human Erythroblast Transformation Specific (ETS) (AID 2282941). As to conditions: HepG2 ETS cis-reporter transcription, actives raise or lower the signal. In short, it runs like this: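 Cis-regulated reporter mRNA induction in HepG2 (transient transfection), 24 h exposure, RT-PCR plus capillary electrophoresis detection; DMSO serves as negative control and baseline.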

Experiment [8] has as its target Hepatocyte nuclear factor 3-beta (Homo sapiens) (UniProt Q9Y261). Briefly: ATG_FoxA2_CIS: Attagene CIS-FACTORIAL HepG2 Assay for human Forkhead box A2 (FOXA2) (AID 2282942). As to conditions: HepG2 cis-reporter transcription factor activity, 24 h; actives raise or lower the signal. In short, it runs like this:
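Readout: fluorescent reporter transcripts resolved by capillary electrophoresis after RT-PCR. Transiently transfected HepG2, 24 h compound exposure, endogenous TF activity at cis promoter elements. Gain or loss of signal fitted relative to DMSO.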

A short description of experiment [9]: ATG_FoxO_CIS: Attagene CIS-FACTORIAL HepG2 Assay for human Forkhead box O (FoxO) (AID 2282943). As to conditions: HepG2 Attagene cis-reporter, FoxO element, mRNA; actives raise or lower the signal. In a few lines: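 Values reflect reporter mRNA induction or loss in HepG2 cells 24 h post-dosing, fitted bidirectionally with DMSO as negative control and baseline. Detection used RT-PCR and fluorescence capillary electrophoresis.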

Experiment [10] can be described thus: ATG_GATA_CIS: Attagene CIS-FACTORIAL HepG2 Assay for human GATA Binding Protein (AID 2282944). As to conditions: HepG2 GATA cis-element reporter, Attagene multiplex mRNA; actives raise or lower the signal. In a few lines:
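HepG2 cells transiently transfected with multiplexed cis-element reporter units reflecting endogenous transcription factor activity; reporter mRNA measured after 24 h dosing by RT-PCR, 6-FAM labeling, HpaI digestion and capillary electrophoresis. Bidirectional fitting versus DMSO baseline.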

The nature of experiment [11]: ATG_GLI_CIS: Attagene CIS-FACTORIAL HepG2 Assay for human Zinc Finger Protein GLI1 (AID 2282945). As to conditions: HepG2, Attagene cis-factorial reporter mRNA, GLI element; actives raise or lower the signal. In a few lines:
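HepG2 cells transiently transfected with cis-promoter multiplexed reporter units report endogenous transcription factor activity. After 24 h chemical exposure, reporter mRNA was quantified by RT-PCR, 6-FAM labelling, HpaI digestion and capillary electrophoresis, with bidirectional fitting against DMSO.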

Experiment [12] is described as follows: ATG_GRE_CIS: Attagene CIS-FACTORIAL HepG2 Assay for human Glucocorticoid Response Elements (GRE) (AID 2282947). As to conditions: HepG2 GRE cis-reporter, Attagene multiplex mRNA; actives raise or lower the signal. In short, it runs like this:
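Cells (HepG2) bearing transfected cis-promoter reporter transcription units were treated with chemical for 24 hours. Reporter mRNA was measured via RT-PCR with capillary electrophoresis, and activity was fitted in both directions relative to DMSO.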

A short description of experiment [13]: ATG_ISRE_CIS: Attagene CIS-FACTORIAL HepG2 Assay for human Interferon Regulatory Factor 1 (IRF1) binding to an Interferon-Stimulated Response Element (ISRE) (AID 2282948). As to conditions: HepG2 ISRE cis-reporter (Attagene), mRNA transcription readout; actives raise or lower the signal. In short, it runs like this: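 Multiplexed mRNA reporter readout in human liver HepG2 cells: cis-element-driven reporters transfected, compound added for 24 h, transcripts amplified, fluorescently labelled and sized by capillary electrophoresis; curve fitting bidirectional against DMSO.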

A short description of experiment [14]: ATG_M_32_CIS: Attagene CIS-FACTORIAL HepG2 Assay for M32 Transcription Factor (Internal Marker) (AID 2282949).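 Also: background control marker of the multiplexed CIS panel rather than a real target.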 As to conditions: HepG2 Attagene cis-factorial M32 reporter, mRNA; actives raise or lower the signal. In short, it runs like this:
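HepG2 human liver cells transiently transfected with cis-promoter-driven multiple reporter transcription units, dosed 24 h. Reporter mRNA quantified by RT-PCR, FAM-labelled primer extension, HpaI digest and capillary electrophoresis; bidirectional fit versus DMSO baseline.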

Experiment [15] can be described thus: ATG_M_06_CIS: Attagene CIS-FACTORIAL HepG2 Assay for M06 Transcription Factor (Internal Marker) (AID 2282950). As to conditions: HepG2 Attagene CIS-FACTORIAL M06 internal marker reporter; actives raise or lower the signal. In short, it runs like this: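 HepG2 cells transiently transfected with cis-regulated multiple reporter transcription units were exposed to chemical for 24 h; reporter mRNA was quantified by RT-PCR, 6-FAM primer labelling, HpaI digestion and capillary electrophoresis, fitted bidirectionally against DMSO.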

In experiment [16] the target is Hypoxia-inducible factor 1-alpha (Homo sapiens) (UniProt Q16665). In words: ATG_HIF1a_CIS: Attagene CIS-FACTORIAL HepG2 Assay for human Hypoxia Inducible Factor 1 (HIF1A) (AID 2282951). As to conditions: HepG2 Attagene cis-factorial HIF1a reporter transcription; actives raise or lower the signal. In short, it runs like this:
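RT-PCR/capillary electrophoresis fluorescence readout of reporter transcripts from endogenous-TF-driven cis elements in transfected HepG2 cells, 24 h exposure; activity fitted in both directions against DMSO controls.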

Experiment [17] addresses Hepatocyte nuclear factor 6 (Homo sapiens) (UniProt Q9UBC0). In words: ATG_HNF6_CIS: Attagene CIS-FACTORIAL HepG2 Assay for human Hepatocyte Nuclear Factor 6 (HNF6) (AID 2282952). As to conditions: HepG2 Attagene cis-factorial HNF6 reporter transcription; actives raise or lower the signal. In short, it runs like this:
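Using cis-element reporters in HepG2 liver cells, the assay tracks endogenous factor-driven transcription 24 h post-dosing. Signal comes from 6-FAM-labelled, HpaI-digested RT-PCR fragments, with gain or loss scored against DMSO.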

For experiment [18], the target named is Bile acid receptor (Homo sapiens) (UniProt Q96RI1). In words: ATG_IR1_CIS: Attagene CIS-FACTORIAL HepG2 Assay for human Nuclear Receptor Subfamily 1 Group H Member 4 (NR1H4), IR1 submotif (AID 2282946). As to conditions: IR1 reporter transcription, actives raise or lower the signal. In short, it runs like this:
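Readout: reporter transcript levels by RT-PCR with fluorescent capillary electrophoresis, from HepG2 cells transiently transfected with multiplexed cis-regulated reporters and dosed 24 h. Gain- or loss-of-signal fitted versus DMSO negative control.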

The nature of experiment [19]: ATG_MRE_CIS: Attagene CIS-FACTORIAL HepG2 Assay for human Metal Responsive Element (MRE) (AID 2282954). As to conditions: HepG2 MRE cis-reporter transcription, Attagene multiplex; actives raise or lower the signal. In a few lines: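 Cells were transfected with cis-promoter reporter transcription units, then dosed for 24 h. RNA was reverse-transcribed, amplified, fluorescently labelled and resolved by capillary electrophoresis, and activity was fitted in both directions relative to DMSO.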

Sequence of Bile acid receptor (Homo sapiens) (Q96RI1 whole entry, looked up): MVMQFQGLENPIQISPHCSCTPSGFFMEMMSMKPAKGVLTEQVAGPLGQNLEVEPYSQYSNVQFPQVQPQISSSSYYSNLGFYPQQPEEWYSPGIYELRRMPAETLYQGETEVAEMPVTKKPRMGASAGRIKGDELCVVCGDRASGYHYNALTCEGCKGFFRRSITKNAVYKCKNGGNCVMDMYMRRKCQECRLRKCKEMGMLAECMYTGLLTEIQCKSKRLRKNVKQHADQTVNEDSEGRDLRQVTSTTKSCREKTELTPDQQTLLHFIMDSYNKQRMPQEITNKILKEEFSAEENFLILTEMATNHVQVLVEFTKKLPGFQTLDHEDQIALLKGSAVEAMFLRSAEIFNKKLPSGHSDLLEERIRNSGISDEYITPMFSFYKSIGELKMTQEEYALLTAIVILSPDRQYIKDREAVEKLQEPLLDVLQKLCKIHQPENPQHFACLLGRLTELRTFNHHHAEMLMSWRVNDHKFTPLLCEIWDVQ
Sequence of Hypoxia-inducible factor 1-alpha (Homo sapiens) (Q16665 whole entry, looked up): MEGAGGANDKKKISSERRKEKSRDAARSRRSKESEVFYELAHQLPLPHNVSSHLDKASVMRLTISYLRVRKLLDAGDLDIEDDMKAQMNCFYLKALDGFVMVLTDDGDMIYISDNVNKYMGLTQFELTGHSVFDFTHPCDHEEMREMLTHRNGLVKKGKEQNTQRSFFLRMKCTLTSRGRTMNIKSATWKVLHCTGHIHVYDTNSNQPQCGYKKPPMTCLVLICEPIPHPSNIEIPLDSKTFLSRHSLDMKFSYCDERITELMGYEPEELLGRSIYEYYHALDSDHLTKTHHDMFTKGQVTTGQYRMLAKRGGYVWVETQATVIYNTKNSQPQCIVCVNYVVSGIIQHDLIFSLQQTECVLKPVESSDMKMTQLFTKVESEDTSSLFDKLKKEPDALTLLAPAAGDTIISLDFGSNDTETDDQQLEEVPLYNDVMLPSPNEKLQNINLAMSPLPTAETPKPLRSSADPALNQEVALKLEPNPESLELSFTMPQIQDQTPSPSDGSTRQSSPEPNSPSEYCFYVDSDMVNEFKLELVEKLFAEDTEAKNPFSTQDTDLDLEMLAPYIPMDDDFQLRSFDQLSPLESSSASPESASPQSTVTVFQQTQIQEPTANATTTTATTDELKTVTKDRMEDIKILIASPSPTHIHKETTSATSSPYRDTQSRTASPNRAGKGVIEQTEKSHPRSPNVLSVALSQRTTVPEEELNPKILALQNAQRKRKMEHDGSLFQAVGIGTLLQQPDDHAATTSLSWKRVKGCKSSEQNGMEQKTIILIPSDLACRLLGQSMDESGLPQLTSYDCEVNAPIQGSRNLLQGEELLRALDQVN
Sequence of Hepatocyte nuclear factor 3-beta (Homo sapiens) (Q9Y261 whole entry, looked up): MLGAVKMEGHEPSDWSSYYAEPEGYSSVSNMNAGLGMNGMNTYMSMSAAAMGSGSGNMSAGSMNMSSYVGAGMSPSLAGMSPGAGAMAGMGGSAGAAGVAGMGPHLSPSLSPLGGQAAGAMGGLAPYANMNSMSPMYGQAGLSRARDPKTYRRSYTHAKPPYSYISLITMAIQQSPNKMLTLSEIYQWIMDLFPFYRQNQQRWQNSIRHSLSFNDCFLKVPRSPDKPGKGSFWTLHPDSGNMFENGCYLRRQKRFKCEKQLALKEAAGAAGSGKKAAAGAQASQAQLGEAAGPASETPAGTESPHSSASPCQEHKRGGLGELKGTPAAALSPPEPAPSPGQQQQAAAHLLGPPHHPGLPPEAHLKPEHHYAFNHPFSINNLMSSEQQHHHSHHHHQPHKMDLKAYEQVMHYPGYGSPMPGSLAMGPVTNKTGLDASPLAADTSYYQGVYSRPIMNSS
Sequence of Transcription factor E2F1 (Homo sapiens) (Q01094 whole entry, looked up): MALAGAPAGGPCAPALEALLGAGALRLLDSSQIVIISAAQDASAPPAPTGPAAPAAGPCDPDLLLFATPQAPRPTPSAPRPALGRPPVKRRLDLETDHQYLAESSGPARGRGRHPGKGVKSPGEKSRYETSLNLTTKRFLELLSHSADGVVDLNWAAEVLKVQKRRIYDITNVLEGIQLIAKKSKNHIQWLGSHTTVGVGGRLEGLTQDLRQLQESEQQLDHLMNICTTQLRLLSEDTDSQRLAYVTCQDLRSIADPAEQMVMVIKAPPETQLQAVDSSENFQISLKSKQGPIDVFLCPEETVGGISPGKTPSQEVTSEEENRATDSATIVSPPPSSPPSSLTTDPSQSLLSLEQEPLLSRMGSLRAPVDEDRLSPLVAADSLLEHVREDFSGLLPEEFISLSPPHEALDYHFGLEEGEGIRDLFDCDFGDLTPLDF
Sequence of Hepatocyte nuclear factor 6 (Homo sapiens) (Q9UBC0 whole entry, looked up, the tested form may be a part): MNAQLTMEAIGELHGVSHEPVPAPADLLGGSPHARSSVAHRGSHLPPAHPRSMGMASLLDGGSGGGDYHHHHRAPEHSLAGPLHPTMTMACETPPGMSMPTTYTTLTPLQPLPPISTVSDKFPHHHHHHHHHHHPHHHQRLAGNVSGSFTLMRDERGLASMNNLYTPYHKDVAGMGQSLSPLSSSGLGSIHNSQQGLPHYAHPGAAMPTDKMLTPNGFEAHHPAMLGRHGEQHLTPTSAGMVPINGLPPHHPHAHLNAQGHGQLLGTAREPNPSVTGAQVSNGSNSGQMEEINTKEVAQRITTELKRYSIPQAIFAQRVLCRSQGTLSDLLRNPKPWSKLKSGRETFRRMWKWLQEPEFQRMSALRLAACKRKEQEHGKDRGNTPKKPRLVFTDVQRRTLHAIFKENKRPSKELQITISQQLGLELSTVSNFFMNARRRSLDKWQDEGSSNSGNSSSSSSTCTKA

On to `C=C(C)CN(CC)c1c([N+](=O)[O-])cc(C(F)(F)F)cc1[N+](=O)[O-]`, for which the call in experiment [1], in [2], in [3], in [4], in [5] and in [7] was inactive. For the same compound, the call in experiment [8], in experiment [9], in [10], in experiment [11], in experiment [12] and in experiment [13] was inactive. Also, the compound was called inactive in [14], in experiment [15], in [16] and in [17]. The half-maximal activity concentration (AC50) in experiment [6] is 31.2 µM (active).

On to `CS(=O)(=O)c1ccc(C(=O)C2C(=O)CCCC2=O)c([N+](=O)[O-])c1`, for which the compound was classed as inactive in [1], in experiment [2], in [3], in experiment [4], in experiment [5] and in [6]. The call in experiment [7], in experiment [8], in experiment [9], in [10], in experiment [11] and in experiment [18] was inactive. Moreover, the call in experiment [13], in [14], in [15], in experiment [16], in experiment [17] and in [19] was inactive.

Consider `CCSC(=O)N1CCCCCC1`, for which the compound was called inactive in experiment [1], in experiment [2], in experiment [3], in [4], in experiment [5] and in experiment [6]. For the same compound, the compound was classed as inactive in experiment [7], in [8], in experiment [9], in experiment [10], in experiment [11] and in experiment [13]. Moreover, the compound was classed as inactive in [14], in experiment [15], in experiment [16], in [17] and in experiment [19].

For `CCCCOCN(C(=O)CCl)c1c(CC)cccc1CC`, the compound was called inactive in [1], in experiment [2], in [3], in [4], in [5] and in [6]. In addition, the call in experiment [7], in experiment [8], in [9], in experiment [10], in experiment [11] and in experiment [18] was inactive. In addition, the call in [12], in experiment [13], in [14], in experiment [15], in experiment [16] and in experiment [17] was inactive.

On to `CN/C(=N\[N+](=O)[O-])NCc1cnc(Cl)s1`, for which the result in experiment [1], in [2], in experiment [3], in experiment [4], in experiment [5] and in experiment [6] was inactive. In addition, the compound was classed as inactive in experiment [7], in experiment [8], in experiment [9], in experiment [10], in [11] and in experiment [13]. In addition, the compound was called inactive in experiment [14], in [15], in experiment [16] and in experiment [17].

Take `Cc1c(COC(=O)[C@@H]2[C@H](/C=C(\Cl)C(F)(F)F)C2(C)C)cccc1-c1ccccc1`: the outcome in experiment [1], in [2], in experiment [3], in [4], in [5] and in [7] was inactive. The compound was classed as inactive in [8], in experiment [9], in [10], in [11], in experiment [18] and in experiment [13]. The compound was classed as inactive in [14], in experiment [15], in experiment [16] and in [17]. In addition, the half-maximal activity concentration (AC50) in [6] is 20.9 µM (active).

On to `COP(=S)(OC)Oc1ccc([N+](=O)[O-])c(C)c1`, for which the compound was classed as inactive in [1], in experiment [2], in experiment [3], in experiment [5], in experiment [7] and in experiment [8]. Besides, the call in experiment [9], in experiment [10], in experiment [11], in experiment [18], in [13] and in experiment [14] was inactive. Also, the result in experiment [15], in experiment [16] and in experiment [17] was inactive. Further, the values for the AC50 in experiment [4], in experiment [6] and in experiment [19] were 28.9 µM (active), 13.7 µM (active) and 50 µM (active), respectively.
